ERG Ets-DNA blk: qHTS for Small Molecule Inhibitors of the ERG Ets/DNA interaction. fluorescence polarization, His-ERG Ets domain / labelled DNA. Potency, µM (doses to about 76.9 µM), inactives show top-dose FP activity, negative = inhibition, actives largely listed as inhibitors. 370,000 tested, 0.028% active; active means well fitted inhibition curve with a large enough effect in the polarisation, with a control signal flat; inconclusive means small, poorly fitted or top-dose-only effect, or effect the other way, or a change in a side signal; inactive means no such curve, though single readings can be large or run the other way; the % refers to the polarisation;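 further: polarization taken with two DNA probes labelled with fluorescein and Texas red; % of control where 0% means no effect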
Target sequence (P11308 whole entry, looked up, the tested form may be a part): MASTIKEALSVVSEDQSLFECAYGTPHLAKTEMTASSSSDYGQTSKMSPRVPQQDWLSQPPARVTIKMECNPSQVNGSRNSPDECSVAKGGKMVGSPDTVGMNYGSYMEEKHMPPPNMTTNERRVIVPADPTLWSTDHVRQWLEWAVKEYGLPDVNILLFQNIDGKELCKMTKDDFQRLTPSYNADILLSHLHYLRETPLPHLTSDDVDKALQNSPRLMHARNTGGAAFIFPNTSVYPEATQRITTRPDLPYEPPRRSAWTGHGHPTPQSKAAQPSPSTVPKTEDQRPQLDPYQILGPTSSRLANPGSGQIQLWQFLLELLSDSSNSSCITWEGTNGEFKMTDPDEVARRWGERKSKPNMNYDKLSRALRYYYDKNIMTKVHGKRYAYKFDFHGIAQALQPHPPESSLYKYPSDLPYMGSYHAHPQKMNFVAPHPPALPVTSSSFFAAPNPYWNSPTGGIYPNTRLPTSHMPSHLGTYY
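His-tagged ERG Ets domain (1 uM in the protein solution; 300mM KCl, 50mM Tris-HCl, 1mM EDTA, 1mM DTT, pH 7.5) received compound, then a probe mix of 5 nM fluorescein-DNA and 100nM Texas-615-DNA. Fluorescence polarization was read for both dyes.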
RGS12 GoLoco inh: qHTS Assay for Inhibitors of RGS12 GoLoco Motif Activity (Red Fluorophore). Guanine nucleotide-binding protein G(i) subunit alpha-1 (Homo sapiens), P63096. Gai1:RGS12 GoLoco peptide FP, rhodamine, 10 min. Potency, µM (doses to about 61.6 µM), for inactives: top-dose activity, negative = inhibition, hits mostly inhibitors. 230,000 tested, 0.44% active. AID 880, 2007; active means well fitted inhibition curve with a large enough effect, not every such curve was filed as active; inactive means no such curve, though single readings can be large or run the other way; further: on the % scale 0 is the no-effect control and ±100 the full control effect; nearly all actives have a fitted effect of over 30% in size
TexasRed fluor: Total Fluorescence Counterscreen for Inhibitors of the Interaction of Thyroid Hormone Receptor and Steroid Receptor Coregulator 2 | Potency, µM (highest dose often 106 µM), without a hit: at the top dose fluorescence change, negative = quenching | AID 1479, 2009 | TRb/SRC2 Texas Red total fluorescence interference | 280,000 tested, 0.29% active; active means well fitted curve in either direction with a large enough effect; inconclusive means small, poorly fitted or top-dose-only effect; further: on the % scale 0 is the no-effect control and ±100 the full control effect
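Human TRβ ligand-binding domain (0.6 uM) and Texas Red SRC2 peptide (20 nM) in Tris buffer with 1 uM T3 and 5% DMSO were incubated with pinned compound for 5 hr at ambient temperature. Total fluorescence was computed as S + 2P (555/632 nm).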
TRb SRC2 PPI: qHTS for Inhibitors of the Interaction of Thyroid Hormone Receptor and Steroid Receptor Coregulator 2. TRbeta-SRC2 peptide binding, fluorescence polarization; receptor liganded with 1 µM T3. 280,000 tested, 0.065% active. Potency, µM (series often up to 106 µM), inactives show at the highest dose activity change, negative = inhibition, most hits filed as inhibitors. Thyroid hormone receptor beta (Homo sapiens), P10828; active means well fitted inhibition curve with a large enough effect; inconclusive means small, poorly fitted or top-dose-only effect, or effect the other way;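 further: plate controls were bound peptide for no effect and peptide without receptor for full effect; nearly all actives have a fitted effect of over 50% in size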
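A fluorescence polarization screen tested compounds at multiple concentrations against complex formation between 0.6 uM TRb ligand-binding domain and 20 nM Texas Red SRC2 peptide, with 1 uM T3 present; readout after 5 hr.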
Starred values were filed as active, the others as inactive; i = inactive; ? = inconclusive; nt = no result shown; [ ] = another dose, or the depositor's remark. The full list was thinned out, with hits kept by preference. Potency means the concentration at half of the fitted maximal effect.

SMILES	ERG Ets-DNA blk	RGS12 GoLoco inh	TexasRed fluor	TRb SRC2 PPI
Cc1nc(-n2nc(C)c(Cc3ccc(Cl)cc3)c2C)sc1C(=O)N1CCCCC1C (centres undefined)	2.0%	nt	17783µM*[quencher]	-21.6%
CC(=O)c1[nH]c(C)c(C(=O)NCc2ccc(Cl)cc2)c1C	9.1%	nt	1122µM*[quencher]	-25.1%
Cc1ccc(-c2nc3cccnc3s2)cc1NC(=O)Cc1ccccc1	4.3%	nt	100µM*[quencher]	-20.7%
CC(=O)c1ccc(NC(=O)c2cn3c4c(ccc(Cl)c4c2=O)OC(C)C3)cc1 (centres undefined)	-9.0%	nt	3.5%	0.1%
CCN(CC)c1cc2c(cc1F)c(=O)c(S(=O)(=O)c1ccc(OC)cc1)cn2Cc1ccccc1	-0.6%	nt	112µM*[quencher]	-25.4%
CC[C@H](C)[C@H](NC(=O)[C@H](Cc1ccc(O)cc1)NC(=O)[C@H](CCCNC(=N)N)NC(=O)[C@H](CCCNC(=N)N)NC(=O)[C@H](CC(C)C)NC(=O)[C@H](CCC(N)=O)NC(=O)[C@@H](NC(=O)[C@H](CCC(=O)O)NC(=O)[C@H](Cc1ccc(O)cc1)NC(=O)[C@H](CCC(N)=O)NC(=O)[C@H](C)NC(=O)[C@H](CCCNC(=N)N)NC(=O)[C@H](CCC(N)=O)NC(=O)[C@H](CCC(=O)O)NC(=O)[C@H](Cc1cnc[nH]1)NC(=O)[C@@H](NC(=O)[C@H](C)NC(=O)[C@H](Cc1ccc(O)cc1)NC(=O)[C@H](CC(=O)O)NC(=O)CNC(=O)[C@@H]1CCCN1C(=O)[C@H](Cc1ccc(O)cc1)NC(=O)[C@H](CCSC)NC(=O)[C@@H]1CCCN1C(=O)[C@H](CCC(=O)O)NC(=O)[C@H](CC(C)C)NC(=O)[C@@H]1CCCN1C(=O)[C@H](C)N)[C@@H](C)O)[C@@H](C)O)C(=O)N[C@@H](CC(N)=O)C(=O)N[C@H](C(=O)N[C@@H](CC(C)C)C(=O)N[C@H](C(=O)N[C@@H](CCCNC(=N)N)C(=O)N1CCC[C@H]1C(=O)N[C@@H](CCCNC(=N)N)C(=O)N[C@@H](Cc1ccc(O)cc1)C(N)=O)[C@@H](C)O)[C@@H](C)O	nt	nt	-6.1%	0.4%
COc1ccc2noc3c2c1C(=O)c1ccccc1-3	46.4%	nt	nt	nt
CCCCCCCC[Si](OCC)(OCC)OCC	nt	nt	0.0%[201 µM]	8.3%[201 µM]
Cc1cc(/C=N/Nc2ccc([N+](=O)[O-])cn2)c(C)n1-c1ccc(C(=O)O)cc1	7.8%	21.8%	-24.1%	0.7%
O=C(O)c1ccc2c3c(ncnc13)-c1ccccc1C2=O	-7.7%	17.8µM*	4.4%	-13.3%
Cc1cccc(NC(=O)CN2C(=O)N/C(=C\c3cccn3-c3cccc(C(=O)O)c3)C2=O)c1	-0.5%	-17.9%	0.4%	1.5%
CN(CC(=O)Nc1ccc(Cl)c(C(F)(F)F)c1)C(=O)Cn1cc([N+](=O)[O-])ccc1=O	25.1µM*	nt	nt	nt
CC(=O)OCCCCCCCCCCC[N+]1(C)CCCCC1	6.0%	11.0%	-0.3%	-0.4%
C[C@H](C(=O)c1ccccc1)C(c1ccccc1)N1CCOCC1 (some centres undefined)	nt	0.6%[14.2 µM]	nt	nt
C[n+]1ccc(/C=C/c2ccc(Br)cc2)cc1	3.5%	20µM*	-1.2%	-1.2%
O=c1oc(=O)c2cc3c(=O)oc(=O)c3cc12	nt	nt	0.0%[201 µM]	9.6%[201 µM]
O=C(O)c1ccc(Nc2cc(Cl)c3nonc3c2[N+](=O)[O-])cc1	-6.7%	14.1µM*	-1.9%	5.4%
O=C1c2ccccc2C(=O)c2c(O)c(O)cc(O)c21	71.0%	6.7%	-21.4%	-16.5%
Cc1cc(C)c(NC(=O)CSc2nc3nc(C)cc(C)n3n2)c(C)c1	122.9%	nt	20µM*[quencher]	-8.7%
CCCCCCCCCCO	nt	nt	0.0%[5.17e+03 µM]	3.4%[5.17e+03 µM]
O=C1c2ccccc2-c2onc3ccc(NCCCn4ccnc4)c1c23	nt	i	44.7µM*[fluorescent]	15.8µM*
Cc1cccc(Cc2c(C)nc3c(-c4ccccc4)c(C)[nH]n3c2=O)c1	3.4%	nt	8.91µM*[quencher]	-5.6%
Nc1ccc(C(=O)OCC(=O)N2CCN(C(=O)c3ccco3)CC2)cc1[N+](=O)[O-]	6.7%	-10.4%	0.159µM*[quencher]	-12.1%
O=C1NC(=O)C(Cc2ccc(OCCN3COc4ccccc4C3=O)cc2)S1 (centres undefined)	nt	nt	-3.8%	0.3%
O=C(COc1ccccc1[N+](=O)[O-])N/N=C/c1ccc(OC(=O)c2ccco2)cc1	9.7%	0.8%	282µM*[quencher]	-11.4%
SMILES	ERG Ets-DNA blk	RGS12 GoLoco inh	TexasRed fluor	TRb SRC2 PPI
CN(C)c1ccc(N/C=C/C(=O)c2ccccc2)cc1	0.4%	68.0%	44.7µM*[fluorescent]	31.6µM*
COC(=O)CCCCCCCCCC[N+]1(C)CCCCC1	-0.9%	11.2µM*	0.6%	-10.4%
NC(=O)NOC[C@@H]1NC(=O)NC1=O	nt	7.7%[14.2 µM]	nt	nt
Cc1cccc(OCCc2c(C)[nH]c(=S)[nH]c2=O)c1	28.2µM*	-5.5%	-0.3%	-1.7%
COC(=O)N/N=C/c1cc(N=Nc2ccccc2Cl)ccc1O	3.8%	1.2%	39.8µM*[quencher]	?
Nc1nc(C(=O)O)c(N=Nc2ccccc2)c(=O)[nH]1	nt	5.7%[14.2 µM]	nt	nt
COc1cccc(C2=Nn3c(nnc3-c3ccccc3C)SC2)c1	nt	nt	-3.4%	2.2%
COc1ccc(Cl)cc1NC(=O)N1CCC(CN2CCc3ccccc3C2)CC1	-3.1%	nt	56.2µM*[quencher]	-26.3%
CC(=O)c1c(COC(=O)c2cccnc2)nc2ccccc2[n+]1[O-]	-3.5%	8.91µM*	-0.1%	3.1%
O=C(/C=C/Nc1ccccc1)c1ccccc1	-6.5%	-16.6%	0.7%	8.2%
CC1=C(C(=O)O)N2C(=O)[C@@H](NC(=O)[C@@H](N)c3ccccc3)[C@@H]2SC1	nt	-10.5%[21.6 µM]	-7.2%[53 µM]	-3.5%[53 µM]
COc1ccc(CC(=O)Nc2cc(-c3nc4cccnc4s3)ccc2C)cc1	5.5%	nt	?	-6.9%
NC(=O)C[n+]1cccc2ccccc21	-2.6%	11.2µM*	-1.6%	-11.4%
CCS(=O)(=O)Nc1ccc(-c2cc(-c3ccccc3)c3cc(C)ccc3n2)cc1	nt	-15.4%	0.141µM*[quencher]	-14.6%[53 µM]
O=C1c2ccccc2C(=O)c2c(NC(=O)c3ccc4c5c(ncnc35)-c3ccccc3C4=O)cccc21	nt	2.3%[14.2 µM]	nt	nt
CC[C@H](C)[C@H](NC(=O)[C@H](Cc1cnc[nH]1)NC(=O)[C@@H](NC(=O)[C@H](CCCNC(=N)N)NC(=O)[C@H](CCCCN)NC(=O)[C@H](CCCNC(=N)N)NC(=O)[C@H](CCCCN)NC(=O)[C@@H](N)CC(N)=O)[C@@H](C)CC)C(=O)NCC(=O)N1CCC[C@H]1C(=O)NCC(=O)N[C@@H](CCCNC(=N)N)C(=O)N[C@@H](C)C(=O)N[C@@H](Cc1ccccc1)C(=O)N[C@@H](Cc1ccc(O)cc1)C(=O)N[C@H](C(=O)N[C@H](C(=O)N[C@@H](CCCCN)C(=O)N[C@@H](CC(N)=O)C(=O)N[C@H](C(=O)N[C@H](C(=O)NCC(=O)N[C@H](C(=O)N[C@H](C(=O)N[C@@H](CS)C(=O)O)[C@@H](C)CC)[C@@H](C)O)[C@@H](C)CC)[C@@H](C)CC)[C@@H](C)O)[C@@H](C)O	nt	nt	0.8%	2.5%
O=c1c(O)cc(C2Oc3cc(O)cc(O)c3CC2O)cc2c(C3Oc4cc(O)cc(O)c4CC3O)cc(O)c(O)c12 (centres undefined)	nt	-18.6%	28.2µM*[quencher]	0.9%
Cc1ccccc1-n1c(C)cc(/C=N/Nc2ccc([N+](=O)[O-])cn2)c1C	-16.7%	3.16µM*	-1.6%	-10.4%
CCC(C(=O)O)c1ccccc1 (centres undefined)	nt	28.2µM*	-0.2%	-2.3%
Cc1cccc(NC(=O)Cn2c(=O)n(Cc3ccccc3)c(=O)c3sc4ccccc4c32)c1	1.1%	nt	25.1µM*[quencher]	-27.7%[53 µM]
CC1=CC2C3CC(C=C3C)C2C1 (centres undefined)	nt	nt	-4.9%[201 µM]	1.4%[201 µM]
CCC1(CC)C(=O)C2=C3C1[C@H](C(=O)OC)CC(C(=O)OC)C[C@H]3n1c(=O)n(-c3ccccc3)c(=O)n1[C@H]2C (some centres undefined)	1.6%	nt	44.7µM*[fluorescent]	?
CNc1nc(=O)n(C2CCCCC2)c(=O)n1C	nt	nt	-1.1%[201 µM]	1.6%[201 µM]
C[C@H](CN(C)C)C(=O)c1ccccc1C(=O)O	nt	0.1%[14.2 µM]	nt	nt
COc1ccc(NC(=O)COC(=O)/C=C/C(=O)OCC(=O)Nc2ccc(OC)c(Cl)c2)cc1Cl	-4.8%	8.91µM*	-0.5%	-6.0%
SMILES	ERG Ets-DNA blk	RGS12 GoLoco inh	TexasRed fluor	TRb SRC2 PPI
CCc1ccc(NC(=O)C(=O)NCC(c2cccnc2)N2CCN(c3ccc(F)cc3)CC2)cc1 (centres undefined)	1.7%	nt	100µM*[quencher]	-17.5%
COc1ccc(NC(=O)NC(C)(C(F)(F)F)C(F)(F)F)cc1	-3.8%	-9.8%	0.8%	0.3%
COC(=O)C1C[C@@H]2C3=C(C(=O)[C@@](C)(NC(=O)c4ccccc4)C3[C@H](C(=O)OC)C1)[C@H](C)n1c(=O)n(-c3ccccc3)c(=O)n12 (some centres undefined)	nt	nt	-0.2%	-6.9%
Cc1ccc(CSc2nc3c(c(=O)[nH]2)C(c2cccc(F)c2F)CC(=O)N3)cc1 (centres undefined)	2.8%	nt	8.91µM*[quencher]	?
CCCCC[n+]1cccc2c3ccccc3ccc21	-6.7%	15.8µM*	-0.5%	8.0%
O=C(CCOc1ccccc1)Nc1cccc([N+](=O)[O-])c1	-11.4%	7.7%	3.2%	-7.1%
